Screening results: PubChem, National Center for Advancing Translational Sciences (NCATS)
An excerpt weighted towards active compounds, which were near 12% of everything screened.
Sfp inh = qHTS Assay for Inhibitors of Bacillus subtilis Sfp phosphopantetheinyl transferase (PPTase); Biochemical Sfp PPTase activity, qHTS; Potency, µM, inactives show largest response in the series, negative = inhibition, most hits filed as inhibitors; AID 1490, 2009; 4'-phosphopantetheinyl transferase ffp (Bacillus subtilis), Q9F4F7; 310,000 compounds, 3.5% hits;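 note: the enzyme is Sfp with the accession as filed and its product quenches rhodamine fluorescence; 0% = enzyme reaction without inhibitor and -100% = no enzyme wells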
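Sfp 15 nM + cpd, 15 min RT; start w/ rhodamine-CoA 5 uM, BHQ-2-YbbR 12.5 uM (final); 50 mM Hepes pH 7.6, 10 mM MgCl2, 0.01% NP-40, 0.01% BSA; read 525/598 nm at 0 and 30 min.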
BAZ2B block = qHTS Assay for Inhibitors of BAZ2B | 360,000 compounds, 4.4% hits | AID 504333, 2011 | AlphaScreen BAZ2B-H3K14Ac peptide displacement | Bromodomain adjacent to zinc finger domain protein 2B (Homo sapiens), Q9UIF8 | Potency, µM (doses to about 114 µM), inactives show at the top dose activity change, negative = inhibition, most hits filed as inhibitors; note: % is set by controls: 0 for no effect and ±100 for the full control effect; nearly all actives have a fitted effect of over 60% in size
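In this displacement format the biotinylated H3(5-23) peptide acetylated at Lys14 serves as ligand at 50 nM, with BAZ2B at 50 nM in PBS pH 7.4 containing 0.01% Tween-20. Donor and acceptor beads are 10 ug/mL final.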
JMJD2A Tudor inh = qHTS Assay for Inhibitors of JMJD2A-Tudor Domain; AlphaScreen JMJD2A-Tudor / H3K4me3 peptide binding; Potency, µM (series often up to 114 µM), inactives show at the top dose activity change, negative = inhibition, actives largely listed as inhibitors; 390,000 compounds, 4.4% hits; AID 504339, 2011; note: % is set by controls: 0 for no effect and ±100 for the full control effect; nearly all actives have a fitted effect of over 50% in size
HP1b chromo inh = HTS for Inhibitors of HP1-beta Chromodomain Interactions with Methylated Histone Tails; AID 540317, 2011; 390,000 compounds, 0.56% hits; Potency, µM (doses to about 114 µM), without a hit: at the top dose activity change, negative = inhibition, actives largely listed as inhibitors; AlphaScreen HP1-beta / biotin-H3K9me3 peptide binding; Chromobox protein homolog 1 (Homo sapiens), P83916; note: nearly all actives have a fitted effect of over 70% in size
Target sequence (P83916 whole entry, looked up): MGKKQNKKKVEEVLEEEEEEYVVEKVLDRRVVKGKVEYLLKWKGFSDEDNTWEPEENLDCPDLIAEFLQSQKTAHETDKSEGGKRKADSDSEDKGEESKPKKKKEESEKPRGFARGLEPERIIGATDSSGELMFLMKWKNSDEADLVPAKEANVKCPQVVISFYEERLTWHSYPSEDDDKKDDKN
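AlphaScreen: HP1-beta (50 nM) preformed 30 min with biotin-H3(1-18)K9me3 peptide (50 nM) in PBS pH 7.4, 0.01% Tween-20. Compound added for 30 min at RT, then streptavidin donor/nickel chelate acceptor beads (10 ug/mL) for 30 min.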
G9a block = qHTS Assay for Inhibitors of Histone Lysine Methyltransferase G9a; 350,000 compounds, 8.8% hits; Histone-lysine N-methyltransferase EHMT2 (Homo sapiens), Q96KQ7; AID 504332, 2011; G9a H3K9 monomethylation, AlphaScreen, 2 h; Potency, µM (doses to about 102 µM), for inactives: top-dose activity, negative = inhibition, usual class: inhibitors; note: % is set by controls: 0 for no effect and ±100 for the full control effect; nearly all actives have a fitted effect of over 75% in size
Target sequence (Q96KQ7 913-1193 limits assumed): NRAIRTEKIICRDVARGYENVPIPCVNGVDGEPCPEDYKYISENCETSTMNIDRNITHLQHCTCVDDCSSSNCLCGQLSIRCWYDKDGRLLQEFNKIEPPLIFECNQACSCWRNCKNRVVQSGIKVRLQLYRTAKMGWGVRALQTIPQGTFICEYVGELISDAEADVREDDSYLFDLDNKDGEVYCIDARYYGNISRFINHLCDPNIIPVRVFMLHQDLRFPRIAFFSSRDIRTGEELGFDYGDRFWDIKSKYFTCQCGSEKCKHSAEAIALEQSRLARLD
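Enzyme 20 nM + cpd, 15 min RT; add b-H3K9 pep 500 nM / SAM 20 uM; 2 h RT; anti-H3K9me1 Ab 0.5 ug/mL + SA donor / anti-rabbit acceptor beads 20 ug/mL each, 10 min; AlphaScreen read.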
* = called active by the depositor; ? = inconclusive; nt = not tested or not shown; ! = repeats disagree; [ ] = remark or other dose. Calls come from the whole dose curve; as a rule, active = well fitted curve in the direction sought with a large enough effect; inconclusive = small, poorly fitted or top-dose-only effect, or another doubt; inactive = no such curve, though single readings can be large; an effect the other way counts as inactive or inconclusive. Potency is the fitted concentration of half-maximal effect.

SMILES	Sfp inh	BAZ2B block	JMJD2A Tudor inh	HP1b chromo inh	G9a block
Cc1onc(-c2c(Cl)cccc2Cl)c1/C(N)=N/OC(=O)C1CC1	-0.2%	4.2%	2.3%	46.3%	nt
CC1CCN(C(=O)c2ccc(-c3ccccc3Cl)o2)CC1	nt	?	112.8%	?	39.8µM*
COc1ccc(C(c2nnnn2C2CCCC2)N2CCN(C(=O)c3ccco3)CC2)cc1OC (configuration not stated)	2.0%	?	?	29.4%[57 µM]	?
COc1ccc(NC(=O)Nc2nnc(SCC(=O)Nc3cccc(C)c3C)s2)cc1	nt	10.5%	-2.6%	78.0%	-2.2%[59 µM]
O=C(Cc1ccccc1)N/N=C/c1cccn1-c1ccc([N+](=O)[O-])cc1	-16.3%	25.1µM*	-32.9%	?	7.08µM*
O=C(O)c1ccc(C=NN=Cc2ccco2)cc1	nt	nt	-8.3%	21.8%	nt
Cc1cccc(C)c1N(CC(=O)Nc1cc(Cl)ccc1Oc1ccccc1)S(C)(=O)=O	7.5%	11.1%	-11.7%	27.9%	12.6µM*
COC(=O)CCC(=O)NC(=S)Nc1sc(C)c(C)c1C(N)=O	-23.4%	5.2%	-25.3%	1.5%	8.91µM*
CCOCCCNC(=O)c1ccc2c(=O)n(CCCOCC)c(=S)[nH]c2c1	10.5%	-18.8%	-10.6%	35.3%	10µM*
CC(C)(C)N/N=C1\CC(c2ccccc2)Oc2ccccc21 (configuration not stated)	7.6%	12.5%	-9.3%	23.3%	?
CCOC(=O)c1cc(S(=O)(=O)NCc2ccc(Cl)cc2)[nH]n1	nt	?	-22.0%	11.5%[57 µM]	7.94µM*
Cc1ccccc1NC(=O)CSc1[nH]c(=O)cc(C)c1C#N	22.4µM*	4.9%	-16.3%	36.9%	14.1µM*
C/C(=N\Nc1cccc(Cl)c1)C1(C)N(O)C(C)(C)C(c2ccco2)=[N+]1[O-] (configuration not stated)	7.8%	-34.0%	-26.5%	27.9%	44.7µM*
Cc1ccc(Cn2c(CCNc3nc(-c4ccc(C)cc4)cs3)nc3cc(C(=O)NCCCO)ccc32)cc1	nt	nt	?	29.6%	nt
Cn1c(O)c(N=Nc2nc(-c3ccccc3)cs2)c2ccccc21	56.2µM*	?	?	-16.6%	?
O=[N+]([O-])c1cccc(NN=Nc2ccccc2)c1	-10.0%	?	?	-11.1%	44.7µM*
COc1ccc(N(CC(=O)NCCc2cccc(C)c2)S(=O)(=O)c2c(C)nn(C)c2C)cc1	nt	nt	-6.0%	34.2%	7.1%[59 µM]
COc1ccc(CNC(=O)C[C@H]2C[C@H](C(=O)N3CCCCC3)[C@@]3(C)c4[nH]c5cc(-c6ccco6)ccc5c4CCN3C2=O)cc1OC	nt	nt	56.2µM*	?	nt
O=C(CSc1nccn1Cc1ccco1)Nc1ccc(OC(F)(F)F)cc1	nt	?	?	-0.8%[57 µM]	-44.1%[59 µM]
Cc1nc2ccc(NC(=O)CSc3nnc(C)s3)cc2[nH]1	3.5%	0.5%	-14.1%	21.1%	39.8µM*
COc1ccc(S(=O)(=O)NCCc2cn3ccsc3n2)cc1	nt	-2.6%	-9.0%	14.2%[57 µM]	26.1%[59 µM]
COc1ccc(OC)c(S(=O)(=O)N2CCC(C(=O)NCc3cccnc3)CC2)c1	6.8%	5.0%	0.0%	-12.1%	-8.6%
O=C(O)c1ccc(/C=N/NC(=O)c2cc(-c3ccc4c5c(cccc35)CC4)n[nH]2)cc1	11.4%	50.1µM*	?	-13.6%	?
COc1ccc(CN2CCNC(=O)C2CC(=O)NCCc2nc(C)c(C)s2)cc1C (configuration not stated)	-12.8%	-30.1%	?	5.2%	44.7µM*
S=c1[nH]nc(C2CCCCC2)n1/N=C/c1ccccc1Cl	63.1µM*	?	22.4µM*	?	2.24µM*
SMILES	Sfp inh	BAZ2B block	JMJD2A Tudor inh	HP1b chromo inh	G9a block
C=CCn1cc(/C=C/c2cc[n+](C)cc2)c2ccccc21	-11.1%	50.1µM*	-12.2%	-5.1%	50.1µM*
Cc1ccc(C)c(NC(=O)Cn2cc(C(=O)c3ccncc3)c(=O)c3cc(F)ccc32)c1	nt	-18.3%	-8.0%	20.2%[57 µM]	-2.3%[59 µM]
CCOC(=O)c1c(-c2ccc(C)cc2)csc1NC(=O)/C(C#N)=C/c1ccc(O)c(OC)c1	0.8%	?	-28.9%	-2.9%	-18.1%[59 µM]
C/C(=N\Nc1cc(C(F)(F)F)ccc1Cl)c1ccncc1	-1.3%	-14.8%	-10.6%	34.9%	39.8µM*
CCOC(=O)Cc1csc(SCC(=O)Nc2oc(C)c3c(C)n[nH]c(=O)c23)n1	nt	8.4%	-4.4%	53.8%	-7.3%[12.7 µM]
Cc1ccc(O)c(Nc2nc3ccccc3c3nncn23)c1	nt	-0.5%	-15.1%	12.9%	14.3%[59 µM]
CN(C(=O)c1cccc(NC(=O)Cc2ccc(NC(=O)C3CCCN(C(=O)c4ccccc4)C3)cc2)c1)C1CCCCC1 (configuration not stated)	nt	nt	-18.1%	13.9%	nt
Cc1ccc2c(c1)NC(=O)C(CC(=O)N(C)Cc1ccccc1)O2 (configuration not stated)	?	-1.9%	-9.2%	42.3%	50.1µM*
O=C(O)CC1(c2ccc(F)cc2)C2CC3CC(C2)CC1C3 (configuration not stated)	21.9%	5.3%	-0.7%	27.2%	10.3%
Cc1c(C)c2c(c(C)c1OC(=O)CCC(=O)O)CC[C@@](C)(CCC[C@H](C)CCC[C@H](C)CCCC(C)C)O2	18.2%	nt	nt	nt	-42.7%[12.7 µM]
Cc1c(C)c(C)c(S(=O)(=O)NCCC(=O)N2CCN(Cc3ccc(C#N)cc3)CC2)c(C)c1C	nt	-7.2%	-13.8%	16.7%	11.9%[2.33 µM]
O=C(CNC(=O)C1CCCCC1)OC(C(=O)Nc1cc(C(F)(F)F)ccc1Cl)c1ccccc1 (configuration not stated)	nt	nt	-19.2%	nt	nt
COc1cccc(C(=O)NCCS(=O)(=O)NCc2ccc3c(c2)OCO3)c1	nt	0.3%	-23.3%	-5.0%	39.8µM*
CCCCC(=O)NC(c1cccs1)c1cc(Cl)c2cccnc2c1O (configuration not stated)	2.9%	1.7%	-12.3%	49.0%	?
O=C(c1cc2c(s1)CCCC2)N1CCN(C(=O)C2CCCO2)CC1 (configuration not stated)	0.0%	5.9%	-5.3%	9.7%	15.8µM*
COc1ccc(S(=O)(=O)Nc2cc(C(=O)NCCC(C)C)ccc2N2CCOCC2)cc1	10.8%	-30.0%	-11.7%	39.4%	50.1µM*
CCN(C(=O)COC(=O)c1ccc(O)cc1)c1cccc2ccccc12	nt	nt	-26.0%	-10.4%	nt
CCOC(=O)c1c(NC(=O)CCC(=O)O)sc2c1CCCCC2	?	-4.7%	?	?	7.94µM*
CC(=O)NC(=O)NC1OC(=O)C(Cl)=C1Cl (configuration not stated)	-20.1%	3.4%	1.5%[57.1 µM]	36.1%	39.8µM*
O=C(CSc1oc(-c2ccco2)nc1S(=O)(=O)c1ccc(F)cc1)NCC1CCCO1 (configuration not stated)	-11.8%	11.0%	-16.6%	2.9%	?
COc1cccc(NC(=O)CN(C)CC(=O)Nc2ccc(C)c([N+](=O)[O-])c2)c1	-4.6%	?	?	?	?
